# From PMC8384837, “Expanding the binding specificity for RNA recognition by a PUF domain”
# What was measured:
# Experiment in all cases: yeast three-hybrid, YBZ-1, SC-Leu-His + 0.5 mM 3-AT, 4 days
# Settings in all cases: tags: N-Gal4 AD-HA kept; label: inside an RPR1-promoter hybrid RNA with tandem MS2 sites; ssRNA
# PUM1 PUF domain R2-RKS = PUM1 PUF domain R2-RKS (Homo sapiens, UniProt Q14671 828-1176, N899R;Y900K;Q903S)
# Summary of the method: (§1)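 The interaction score is the log change in variant frequency from input to selection. Scores were computed in log2 with a pseudocount of 1 for absent variants, using Illumina sequencing of PCR-amplified repeat regions. The input came from four days on SC-Leu and the selection from four days on SC-Leu-His + 0.5 mM 3-AT. The cells were strain YBZ-1 (LexA–MS2 coat fusion, HIS3 reporter) co-expressing Pumilio-1 PUF domain libraries and matching RNA elements from a centromeric plasmid.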
# PUM1 PUF domain R6-IWQ = target: T1, PUM1 PUF domain R6-IWQ (Homo sapiens, UniProt Q14671 828-1176, N1043I;Y1044W)
# T1 sequence: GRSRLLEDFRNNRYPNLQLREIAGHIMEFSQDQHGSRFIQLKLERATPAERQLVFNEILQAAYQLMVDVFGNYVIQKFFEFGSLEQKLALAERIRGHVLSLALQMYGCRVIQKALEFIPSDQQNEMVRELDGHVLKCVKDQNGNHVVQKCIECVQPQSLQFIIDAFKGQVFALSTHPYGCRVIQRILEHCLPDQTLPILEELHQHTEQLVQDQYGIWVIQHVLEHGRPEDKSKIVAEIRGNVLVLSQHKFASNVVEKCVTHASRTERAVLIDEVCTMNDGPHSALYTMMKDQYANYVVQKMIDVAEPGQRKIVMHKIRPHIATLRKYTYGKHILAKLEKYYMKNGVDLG
# Summary of the method: as §1
# PUM1 PUF domain R3-IYV = PUM1 PUF domain R3-IYV (Homo sapiens, UniProt Q14671 828-1176, C935I;R936Y;Q939V)
# Summary of the method: as §1
# PUM1 PUF domain R3-WYR = PUM1 PUF domain R3-WYR (Homo sapiens, UniProt Q14671 828-1176, C935W;R936Y;Q939R)
# Summary of the method: as §1
# PUM1 PUF domain R3-LRV = PUM1 PUF domain R3-LRV (Homo sapiens, UniProt Q14671 828-1176, C935L;Q939V)
# Summary of the method: as §1
# PUM1 PUF domain R5-DHN = PUM1 PUF domain R5-DHN (Homo sapiens, UniProt Q14671 828-1176, C1007D;R1008H;Q1011N)
# Summary of the method: as §1
# PUM1 PUF domain R2-CWP = PUM1 PUF domain R2-CWP (Homo sapiens, UniProt Q14671 828-1176, N899C;Y900W;Q903P)
# Summary of the method: as §1
# PUM1 PUF domain R1-QTK = PUM1 PUF domain R1-QTK (Homo sapiens, UniProt Q14671 828-1176, S863Q;R864T;Q867K)
# Summary of the method: as §1
# PUM1 PUF domain R1-RFQ = PUM1 PUF domain R1-RFQ (Homo sapiens, UniProt Q14671 828-1176, S863R;R864F)
# Summary of the method: as §1
# PUM1 PUF domain R5-RFE = PUM1 PUF domain R5-RFE (Homo sapiens, UniProt Q14671 828-1176, C1007R;R1008F;Q1011E)
# Summary of the method: as §1
# PUM1 PUF domain R5-KRI = PUM1 PUF domain R5-KRI (Homo sapiens, UniProt Q14671 828-1176, C1007K;Q1011I)
# Summary of the method: as §1
# PUM1 PUF domain R5-RVM = PUM1 PUF domain R5-RVM (Homo sapiens, UniProt Q14671 828-1176, C1007R;R1008V;Q1011M)
# Summary of the method: as §1
# PUM1 PUF domain R7-VRR = PUM1 PUF domain R7-VRR (Homo sapiens, UniProt Q14671 828-1176, S1079V;N1080R;E1083R)
# Summary of the method: as §1
# PUM1 PUF domain R8-RHR = PUM1 PUF domain R8-RHR (Homo sapiens, UniProt Q14671 828-1176, N1122R;Y1123H;Q1126R)
# Summary of the method: as §1
# PUM1 PUF domain R8-RMR = PUM1 PUF domain R8-RMR (Homo sapiens, UniProt Q14671 828-1176, N1122R;Y1123M;Q1126R)
# Summary of the method: as §1
# PUM1 PUF domain R8-RHA = PUM1 PUF domain R8-RHA (Homo sapiens, UniProt Q14671 828-1176, N1122R;Y1123H;Q1126A)
# Summary of the method: as §1
# PUM1 PUF domain R4-EYL = PUM1 PUF domain R4-EYL (Homo sapiens, UniProt Q14671 828-1176, N971E;H972Y;Q975L)
# Summary of the method: as §1
# PUM1 PUF domain R4-SRT = PUM1 PUF domain R4-SRT (Homo sapiens, UniProt Q14671 828-1176, N971S;H972R;Q975T)
# Summary of the method: as §1
# PUM1 PUF domain R3-RPW = PUM1 PUF domain R3-RPW (Homo sapiens, UniProt Q14671 828-1176, C935R;R936P;Q939W)
# Summary of the method: as §1
# PUM1 PUF domain R3-NPG = PUM1 PUF domain R3-NPG (Homo sapiens, UniProt Q14671 828-1176, C935N;R936P;Q939G)
# Summary of the method: as §1
# PUM1 PUF domain R4-EYL, sequence (Q14671 828-1176 N971E/H972Y/Q975L): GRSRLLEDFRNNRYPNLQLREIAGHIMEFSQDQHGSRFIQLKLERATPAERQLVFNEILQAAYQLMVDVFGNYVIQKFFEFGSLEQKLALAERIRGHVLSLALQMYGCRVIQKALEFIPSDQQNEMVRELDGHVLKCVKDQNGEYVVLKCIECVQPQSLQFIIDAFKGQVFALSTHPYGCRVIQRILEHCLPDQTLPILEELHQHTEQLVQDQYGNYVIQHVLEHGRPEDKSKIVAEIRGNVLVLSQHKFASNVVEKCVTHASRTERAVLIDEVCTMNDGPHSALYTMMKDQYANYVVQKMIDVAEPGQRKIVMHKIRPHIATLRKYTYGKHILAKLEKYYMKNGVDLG
# PUM1 PUF domain R2-RKS, sequence (Q14671 828-1176 N899R/Y900K/Q903S): as the sequence (Q14671 828-1176 N971E/H972Y/Q975L) above, with N72R, Y73K, Q76S, E144N, Y145H, L148Q counted along it
# PUM1 PUF domain R4-SRT, sequence (Q14671 828-1176 N971S/H972R/Q975T): as the sequence (Q14671 828-1176 N971E/H972Y/Q975L) above, with E144S, Y145R, L148T counted along it
# PUM1 PUF domain R1-RFQ, sequence (Q14671 828-1176 S863R/R864F): as the sequence (Q14671 828-1176 N971E/H972Y/Q975L) above, with S36R, R37F, E144N, Y145H, L148Q counted along it
# PUM1 PUF domain R1-QTK, sequence (Q14671 828-1176 S863Q/R864T/Q867K): as the sequence (Q14671 828-1176 N971E/H972Y/Q975L) above, with S36Q, R37T, Q40K, E144N, Y145H, L148Q counted along it
# PUM1 PUF domain R2-CWP, sequence (Q14671 828-1176 N899C/Y900W/Q903P): as the sequence (Q14671 828-1176 N971E/H972Y/Q975L) above, with N72C, Y73W, Q76P, E144N, Y145H, L148Q counted along it
sequence,measurement,setting,value
GGCUAGAACUAGUGGAUCCCCCGGCGCCCGGCGGCUCGAGCCCGGGUAAGUGUAAAGAGUCUGCAUGCCGCCGGGCGCCAUGCCUGCAGGUCGACUCUAGAAAACAUG,binding signal,PUM1 PUF domain R2-RKS,4.33 log2 enrichment (interaction score)
GGCUAGAACUAGUGGAUCCCCCGGCGCCCGGCGGCUCGAGCCCGGGUAAGUGUAAACAGUCUGCAUGCCGCCGGGCGCCAUGCCUGCAGGUCGACUCUAGAAAACAUG,binding signal,PUM1 PUF domain R2-RKS,0.34 log2 enrichment (interaction score)
GGCUAGAACUAGUGGAUCCCCCGGCGCCCGGCGGCUCGAGCCCGGGUAAGUGAAAAUAGUCUGCAUGCCGCCGGGCGCCAUGCCUGCAGGUCGACUCUAGAAAACAUG,binding signal,PUM1 PUF domain R6-IWQ,4.87 log2 enrichment (interaction score)
GGCUAGAACUAGUGGAUCCCCCGGCGCCCGGCGGCUCGAGCCCGGGUAAGUGUAAGUAGUCUGCAUGCCGCCGGGCGCCAUGCCUGCAGGUCGACUCUAGAAAACAUG,binding signal,PUM1 PUF domain R3-IYV,4.55 log2 enrichment (interaction score)
same,binding signal,PUM1 PUF domain R3-WYR,2.45 log2 enrichment (interaction score)
same,binding signal,PUM1 PUF domain R3-LRV,3.77 log2 enrichment (interaction score)
GGCUAGAACUAGUGGAUCCCCCGGCGCCCGGCGGCUCGAGCCCGGGUAAGUGUGAAUAGUCUGCAUGCCGCCGGGCGCCAUGCCUGCAGGUCGACUCUAGAAAACAUG,binding signal,PUM1 PUF domain R5-DHN,2.35 log2 enrichment (interaction score)
GGCUAGAACUAGUGGAUCCCCCGGCGCCCGGCGGCUCGAGCCCGGGUAAGUGUAAAAAGUCUGCAUGCCGCCGGGCGCCAUGCCUGCAGGUCGACUCUAGAAAACAUG,binding signal,PUM1 PUF domain R2-CWP,6.72 log2 enrichment (interaction score)
GGCUAGAACUAGUGGAUCCCCCGGCGCCCGGCGGCUCGAGCCCGGGUAAGUGUAAAUCGUCUGCAUGCCGCCGGGCGCCAUGCCUGCAGGUCGACUCUAGAAAACAUG,binding signal,PUM1 PUF domain R1-QTK,2.31 log2 enrichment (interaction score)
same,binding signal,PUM1 PUF domain R1-RFQ,5.82 log2 enrichment (interaction score)
GGCUAGAACUAGUGGAUCCCCCGGCGCCCGGCGGCUCGAGCCCGGGUAAGUGUCAAUAGUCUGCAUGCCGCCGGGCGCCAUGCCUGCAGGUCGACUCUAGAAAACAUG,binding signal,PUM1 PUF domain R5-RFE,4.53 log2 enrichment (interaction score)
same,binding signal,PUM1 PUF domain R5-KRI,4.51 log2 enrichment (interaction score)
same,binding signal,PUM1 PUF domain R5-RVM,2.54 log2 enrichment (interaction score)
GGCUAGAACUAGUGGAUCCCCCGGCGCCCGGCGGCUCGAGCCCGGGUAAGUUUAAAUAGUCUGCAUGCCGCCGGGCGCCAUGCCUGCAGGUCGACUCUAGAAAACAUG,binding signal,PUM1 PUF domain R7-VRR,2.18 log2 enrichment (interaction score)
GGCUAGAACUAGUGGAUCCCCCGGCGCCCGGCGGCUCGAGCCCGGGUAAGUGUUAAUAGUCUGCAUGCCGCCGGGCGCCAUGCCUGCAGGUCGACUCUAGAAAACAUG,binding signal,PUM1 PUF domain R5-DHN,2.22 log2 enrichment (interaction score)
GGCUAGAACUAGUGGAUCCCCCGGCGCCCGGCGGCUCGAGCCCGGGUAAGCGUAAAUAGUCUGCAUGCCGCCGGGCGCCAUGCCUGCAGGUCGACUCUAGAAAACAUG,binding signal,PUM1 PUF domain R8-RHR,6.54 log2 enrichment (interaction score)
same,binding signal,PUM1 PUF domain R8-RMR,3.05 log2 enrichment (interaction score)
same,binding signal,PUM1 PUF domain R8-RHA,4.75 log2 enrichment (interaction score)
GGCUAGAACUAGUGGAUCCCCCGGCGCCCGGCGGCUCGAGCCCGGGUAAGUGUAUAUAGUCUGCAUGCCGCCGGGCGCCAUGCCUGCAGGUCGACUCUAGAAAACAUG,binding signal,PUM1 PUF domain R4-EYL,3.34 log2 enrichment (interaction score)
same,binding signal,PUM1 PUF domain R4-SRT,2.14 log2 enrichment (interaction score)
GGCUAGAACUAGUGGAUCCCCCGGCGCCCGGCGGCUCGAGCCCGGGUAAGUGUAAUUAGUCUGCAUGCCGCCGGGCGCCAUGCCUGCAGGUCGACUCUAGAAAACAUG,binding signal,PUM1 PUF domain R3-WYR,2.58 log2 enrichment (interaction score)
same,binding signal,PUM1 PUF domain R3-RPW,2.6 log2 enrichment (interaction score)
same,binding signal,PUM1 PUF domain R3-LRV,1.41 log2 enrichment (interaction score)
same,binding signal,PUM1 PUF domain R3-NPG,2.86 log2 enrichment (interaction score)
GGCUAGAACUAGUGGAUCCCCCGGCGCCCGGCGGCUCGAGCCCGGGUAAGUGUAAAUAGUCUGCAUGCCGCCGGGCGCCAUGCCUGCAGGUCGACUCUAGAAAACAUG,binding signal,PUM1 PUF domain R4-EYL,4.64 log2 enrichment (interaction score)
same,binding signal,PUM1 PUF domain R3-IYV,2.65 log2 enrichment (interaction score)
same,binding signal,PUM1 PUF domain R8-RHR,5.61 log2 enrichment (interaction score)
same,binding signal,PUM1 PUF domain R8-RMR,1.55 log2 enrichment (interaction score)
same,binding signal,PUM1 PUF domain R5-DHN,3.41 log2 enrichment (interaction score)
same,binding signal,PUM1 PUF domain R8-RHA,3.38 log2 enrichment (interaction score)
same,binding signal,PUM1 PUF domain R4-SRT,3.46 log2 enrichment (interaction score)
GGCUAGAACUAGUGGAUCCCCCGGCGCCCGGCGGCUCGAGCCCGGGUAAGUGUACAUAGUCUGCAUGCCGCCGGGCGCCAUGCCUGCAGGUCGACUCUAGAAAACAUG,binding signal,PUM1 PUF domain R4-EYL,1.81 log2 enrichment (interaction score)
